In PubChem BioAssay (NCI):
This is part of a sample that, as a whole, favours compounds with a hit. Of some 83,000 tested, about 20% had one in any assay.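 Each cell line was grown in a 96-well plate and treated with one concentration of compound for 48 hours. Values below 10 were considered active.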 A number with no mark means an inactive call. Active and inactive are the calls of the source.

Tested on: HL-60(TB) leukemia
Experiment: NCI-60 one-dose screen, 48 h (100 = growth as untreated, 0 = no growth, -100 = all killed)
Details: 10 µM unless noted

Structure (SMILES) | growth
CSc1nc(N)c2c(n1)N(C)C=NS2(=O)=O | 124%
COc1cccc(-c2nn(-c3ccccc3)cc2-c2ccnc(NCCCNS(=O)(=O)c3ccc(C(F)(F)F)cc3)c2)c1 | 12.4%
Cc1ccc(/C=C/C(=O)c2cccc(OCCCOc3cccc(C(=O)/C=C/c4ccc(C)cc4)c3)c2)cc1 | 57.6%
CCCCCSc1ccc2nc(NC(=O)OCCC)sc2c1 | 5.41% (active)
NCCOc1ncccc1/C=C1\c2ccccc2-c2ccc(F)cc21 | -38.6% (active)
CC(=O)Nc1ccc(C=Nc2ccc3ccccc3c2)cc1 | 107%
COc1ccc2nc(-n3nc(C)cc3C)c(-n3nc(C)cc3C)nc2c1 | 104%
O=C(/C=C/c1cccc([N+](=O)[O-])c1)c1ccc(Nc2nc(N3CCCCC3)nc(N3CCCCC3)n2)cc1 | 79.4%
COc1cc(C2C(C(=O)c3cccs3)=C(O)C(=O)N2CCN2CCOCC2)cc(OC)c1OC (stereo not given) | 120%
COc1ccc(C2C(C#N)=C(N)Oc3c2sc2c(C)cccc32)cc1 (stereo not given) | -13.9% (active)
Cc1cc(N/N=C/c2nc(-c3ccc(Br)cc3)oc2C)c2cc(Cl)ccc2n1 | -0.0323% (active)
C[C@]12CC[C@@H]3c4ccc(O)c(N)c4CC[C@H]3[C@@H]1CC[C@@H]2O | 85.3%
Cc1ccc(S(=O)(=O)N2CCc3ccc(O)c4c3C2Cc2ccc3c(c2-4)OCO3)cc1 (stereo not given) | -8.02% (active)
CN(C)CCNC(=O)c1ccc(-c2nc3ccc4[nH]ncc4c3c3c2C2CCC3C2)cc1 (stereo not given) | -20.6% (active)
Cc1ccc(/C=C2\CN(C(=O)C(Cl)Cl)C/C(=C\c3ccc(C)cc3)C2=O)cc1 | -21% (active)
COc1ccccc1NS(=O)(=O)c1ccc2oc(SC(C)C)nc2c1 | 53.6%
O=C1Nc2ccc(Cl)cc2/C1=N/N=C/c1c[nH]c2ccccc12 | 95.5%
COc1cccc(-c2nnc(N)o2)c1 | 74.9%
CC(C)(C)n1cc(-c2ccnc(NCCCNS(=O)(=O)c3ccccc3)c2)c(-c2cccc(O)c2)n1 | 32.8%
Cc1ccc(-c2nc(C#N)c(S(=O)(=O)NCCO)o2)cc1 | -20.1% (active)
O=C1c2ccccc2C(=O)N1c1ccccc1 | 111%
COc1c(Cl)cc(Cl)c2ccc(C=C3C(=O)N(C)C(=O)N(C)C3=O)nc12 | 98.1%
CCCCOC(OCCCC)c1ccccc1 | 96.7%
Cc1c(O)cccc1O | 110%
CN(C)CCCC1(c2ccc(F)cc2)OCc2cc(-c3csc4ccccc34)ccc21 (stereo not given) | -52.1% (active)
